Data as given in PubChem BioAssay AID1159580 (chemical genetic matrix, 2015).
In all, about 5,500 compounds went through this assay and about 2,000 (36%) were called active. Not shown: some 18% with an inconclusive outcome. The list shows a part of the results. A number with no mark means an inactive call. No stated cut-off is given here; in the data, active means normalized growth mostly below about 0.91 (no sharp cut-off); inconclusive means no clear call, values can overlap the other calls; inactive means mostly above about 0.92.

Experiment: chemical genetic growth profiling, strain panel (AID 1159580);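 further: tested at 20 µM; growth read once vehicle control cultures reached saturation at 30 °C; 1 = growth at the plate median or of vehicle wells; lower values mean less growth of the strain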
Conditions: growth OD

## O=C1C=C2C(=CCOC2O)O1 (stereo unspecified)
S. cerevisiae deletion strains, locus YKL009W, strain mrt4, active compounds read low
  normalized growth: 0.714 (active)
S. cerevisiae deletion strains, locus YKL068W, active compounds read low
  normalized growth: 0.904 (active)
S. cerevisiae deletion strains, locus YKL085W, strain MDH1 (second series), active compounds read low
  normalized growth: 0.868 (active)
S. cerevisiae deletion strains, locus YKL085W, strain MDH1, active compounds read low
  normalized growth: 0.868 (active)
S. cerevisiae deletion strains, locus YKL160W, strain elf1, active compounds read low
  normalized growth: 0.736 (active)
S. cerevisiae deletion strains, locus YKL190W, strain CNB1, active compounds read low
  normalized growth: 0.834 (active)
S. cerevisiae deletion strains, locus YKR001C, strain vps1, active compounds read low
  normalized growth: 0.541 (active)
S. cerevisiae deletion strains, locus YKR026C, strain gcn3, active compounds read low
  normalized growth: 0.795 (active)
S. cerevisiae deletion strains, locus YKR091W, strain srl3, active compounds read low
  normalized growth: 0.885 (active)
S. cerevisiae deletion strains, locus YLL001W, strain dnm1, active compounds read low
  normalized growth: 0.691 (active)
S. cerevisiae deletion strains, locus YLL026W, active compounds read low
  normalized growth: 0.769 (active)
S. cerevisiae deletion strains, locus YLL041C, strain sdh2, active compounds read low
  normalized growth: 0.84 (active)
S. cerevisiae deletion strains, locus YLR027C, strain aat2, active compounds read low
  normalized growth: 0.727 (active)
S. cerevisiae deletion strains, locus YLR039C, strain RIC1, active compounds read low
  normalized growth: 0.292 (active)
S. cerevisiae deletion strains, locus YLR058C, strain SHM2, active compounds read low
  normalized growth: 0.927
S. cerevisiae deletion strains, locus YLR102C, strain apc9, active compounds read low
  normalized growth: 0.96
S. cerevisiae deletion strains, locus YLR113W, strain HOG1, active compounds read low
  normalized growth: 0.708 (active)
S. cerevisiae deletion strains, locus YLR221C, strain rsa3, active compounds read low
  normalized growth: 0.716 (active)
S. cerevisiae deletion strains, locus YLR258W, strain gsy2, active compounds read low
  normalized growth: 0.794 (active)
S. cerevisiae deletion strains, locus YLR262C, strain YPT6 (second series), active compounds read low
  normalized growth: 0.337 (active)
S. cerevisiae deletion strains, locus YLR262C, strain YPT6, active compounds read low
  normalized growth: 0.231 (active)
S. cerevisiae deletion strains, locus YLR268W, strain sec22, active compounds read low
  normalized growth: 0.794 (active)
S. cerevisiae deletion strains, locus YLR320W, strain mms22, active compounds read low
  normalized growth: 0.701 (active)
S. cerevisiae deletion strains, locus YLR330W, strain CHS5, active compounds read low
  normalized growth: 0.87 (active)
S. cerevisiae deletion strains, locus YLR342W, strain FKS1 (second series), active compounds read low
  normalized growth: 0.774 (active)
S. cerevisiae deletion strains, locus YLR342W, strain FKS1, active compounds read low
  normalized growth: 0.72 (active)
S. cerevisiae deletion strains, locus YLR357W, strain rsc2, active compounds read low
  normalized growth: 0.862
S. cerevisiae deletion strains, locus YLR370C, strain arc18, active compounds read low
  normalized growth: 0.697 (active)
S. cerevisiae deletion strains, locus YLR371W, strain rom2, active compounds read low
  normalized growth: 0.945
S. cerevisiae deletion strains, locus YLR384C, strain iki3, active compounds read low
  normalized growth: 0.789 (active)
S. cerevisiae deletion strains, locus YLR418C, strain cdc73, active compounds read low
  normalized growth: 0.62 (active)
S. cerevisiae deletion strains, locus YML016C, strain PPZ1, active compounds read low
  normalized growth: 0.953
S. cerevisiae deletion strains, locus YML032C, strain rad52, active compounds read low
  normalized growth: 0.92
S. cerevisiae deletion strains, locus YML120C, strain ndi1, active compounds read low
  normalized growth: 0.76 (active)
S. cerevisiae deletion strains, locus YML124C, strain tub3, active compounds read low
  normalized growth: 0.918 (active)
S. cerevisiae deletion strains, locus YMR058W, strain fet3, active compounds read low
  normalized growth: 0.328 (active)
S. cerevisiae deletion strains, locus YMR078C, strain ctf18, active compounds read low
  normalized growth: 0.989
S. cerevisiae deletion strains, locus YMR125W, strain sto1, active compounds read low
  normalized growth: 0.729 (active)
S. cerevisiae deletion strains, locus YMR129W, active compounds read low
  normalized growth: 0.836 (active)
S. cerevisiae deletion strains, locus YMR205C, strain PFK2, active compounds read low
  normalized growth: 0.722 (active)
S. cerevisiae deletion strains, locus YMR223W, strain ubp8, active compounds read low
  normalized growth: 0.801 (active)
S. cerevisiae deletion strains, locus YMR231W, strain pep5, active compounds read low
  normalized growth: 0.0886 (active)
S. cerevisiae deletion strains, locus YMR263W, strain SAP30, active compounds read low
  normalized growth: 0.852 (active)
S. cerevisiae deletion strains, locus YMR307W, strain GAS1, active compounds read low
  normalized growth: 0.302 (active)
S. cerevisiae deletion strains, locus YNL067W, strain RPL9B, active compounds read low
  normalized growth: 0.689 (active)
S. cerevisiae deletion strains, locus YNL071W, strain lat1, active compounds read low
  normalized growth: 0.654 (active)
S. cerevisiae deletion strains, locus YNL128W, strain TEP1, active compounds read low
  normalized growth: 0.798 (active)
S. cerevisiae deletion strains, locus YNL153C, strain GIM3, active compounds read low
  normalized growth: 0.664 (active)
S. cerevisiae deletion strains, locus YNL183C, strain NPR1, active compounds read low
  normalized growth: 0.825 (active)
S. cerevisiae deletion strains, locus YNL209W, strain ssb2, active compounds read low
  normalized growth: 0.761 (active)
S. cerevisiae deletion strains, locus YNL233W, strain BNI4, active compounds read low
  normalized growth: 0.81 (active)
S. cerevisiae deletion strains, locus YNL248C, strain rpa49, active compounds read low
  normalized growth: 0.701 (active)
S. cerevisiae deletion strains, locus YNL250W, strain rad50, active compounds read low
  normalized growth: 0.903
S. cerevisiae deletion strains, locus YNL271C, strain bni1, active compounds read low
  normalized growth: 0.92
S. cerevisiae deletion strains, locus YNL298W, strain CLA4, active compounds read low
  normalized growth: 0.842 (active)
S. cerevisiae deletion strains, locus YNL307C, strain MCK1, active compounds read low
  normalized growth: 0.748 (active)
S. cerevisiae deletion strains, locus YNL322C, strain KRE1 (second series), active compounds read low
  normalized growth: 0.911
S. cerevisiae deletion strains, locus YNL322C, strain KRE1, active compounds read low
  normalized growth: 0.815 (active)
S. cerevisiae deletion strains, locus YNR049C, strain mso1, active compounds read low
  normalized growth: 0.812 (active)
S. cerevisiae deletion strains, locus YNR052C, strain pop2, active compounds read low
  normalized growth: 0.83 (active)
S. cerevisiae deletion strains, locus YOL006C, strain TOP1, active compounds read low
  normalized growth: 0.632
S. cerevisiae deletion strains, locus YOL012C, strain htz1
  normalized growth: 0.714
S. cerevisiae deletion strains, locus YOL147C, strain pex11, active compounds read low
  normalized growth: 0.984
S. cerevisiae deletion strains, locus YOR001W, strain rrp6, active compounds read low
  normalized growth: 0.638 (active)
S. cerevisiae deletion strains, locus YOR061W, strain CKA2, active compounds read low
  normalized growth: 0.929
S. cerevisiae deletion strains, locus YOR069W, strain VPS5, active compounds read low
  normalized growth: 0.862 (active)
S. cerevisiae deletion strains, locus YOR070C, strain gyp1, active compounds read low
  normalized growth: 0.794 (active)
S. cerevisiae deletion strains, locus YOR080W, strain dia2, active compounds read low
  normalized growth: 0.864 (active)
S. cerevisiae deletion strains, locus YOR083W, strain WHI5, active compounds read low
  normalized growth: 0.662 (active)
S. cerevisiae deletion strains, locus YOR106W, strain vam3, active compounds read low
  normalized growth: 0.522 (active)
S. cerevisiae deletion strains, locus YOR136W, strain idh2, active compounds read low
  normalized growth: 0.896 (active)
S. cerevisiae deletion strains, locus YOR144C, strain elg1, active compounds read low
  normalized growth: 0.966
S. cerevisiae deletion strains, locus YOR184W, strain ser1, active compounds read low
  normalized growth: 0.719 (active)
S. cerevisiae deletion strains, locus YOR231W, strain MKK1, active compounds read low
  normalized growth: 0.877
S. cerevisiae deletion strains, locus YOR265W, strain rbl2, active compounds read low
  normalized growth: 0.792 (active)
S. cerevisiae deletion strains, locus YOR270C, strain vph1, active compounds read low
  normalized growth: 0.506 (active)
S. cerevisiae deletion strains, locus YOR290C, strain snf2, active compounds read low
  normalized growth: 0.86 (active)
S. cerevisiae deletion strains, locus YOR316C, strain cot1, active compounds read low
  normalized growth: 0.951
S. cerevisiae deletion strains, locus YPL051W, strain arl3, active compounds read low
  normalized growth: 0.607 (active)
S. cerevisiae deletion strains, locus YPL055C, strain LGE1, active compounds read low
  normalized growth: 0.601 (active)
S. cerevisiae deletion strains, locus YPL078C, strain atp4, active compounds read low
  normalized growth: 0.615 (active)
S. cerevisiae deletion strains, locus YPL106C, strain sse1, active compounds read low
  normalized growth: 0.542 (active)
S. cerevisiae deletion strains, locus YPL240C, strain hsp82, active compounds read low
  normalized growth: 0.852 (active)
S. cerevisiae deletion strains, locus YPL241C, strain CIN2, active compounds read low
  normalized growth: 0.921 (active)
S. cerevisiae deletion strains, locus YPL256C, strain CLN2, active compounds read low
  normalized growth: 0.809 (active)
S. cerevisiae deletion strains, locus YPR119W, strain clb2, active compounds read low
  normalized growth: 0.965
S. cerevisiae deletion strains, locus YPR141C, strain kar3, active compounds read low
  normalized growth: 0.898 (active)
S. cerevisiae deletion strains, locus YPR163C, strain tif3, active compounds read low
  normalized growth: 0.823 (active)
S. cerevisiae deletion strains, locus YPR167C, strain met16, active compounds read low
  normalized growth: 0.937
S. cerevisiae deletion strains, strain wtn01, active compounds read low
  normalized growth: 0.76 (active)
S. cerevisiae strains, strain wild type, active compounds read low
  normalized growth: 0.78 (active)
